C diff growth – inhibitors of Clostridium difficile growth | Clostridium difficile clinical isolate growth, OD600, 24 h; hits give low values | growth activity, negative = inhibition, % at 16 µg/mL (by protocol) | actives 0.25% (n = 86,000);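 active = mean growth activity at or below -80% and every replicate also at or below -80%; inconclusive = mean at or below -80% but some replicate above -80%; inactive = mean growth activity above -80%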;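 also: 0% = DMSO wells and -100% = levofloxacin 16 µg/mL wells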
Pf Dd2 inh – P. falciparum Dd2 growth inhibition; SYBR Green, 72 h; hits give low values; activity change, % at 10 µM; actives 2.3% (n = 94,000); AID 1159554; in the data active = activity change below about -80%; inconclusive = no clear call, values can overlap the other calls
T cruzi growth-1 – T. cruzi proliferation inhibition | T. cruzi beta-gal in NIH3T3, GalScreen luminescence, 90 h | inhibition, % at 8.34 µM | actives 5.9% (n = 77,000);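 active = mean inhibition above about 93%, with at least 55% of replicates each passing it, limit read from the data, passing the limit was not always enough; inconclusive = only one of those two conditions holds; inactive = neither condition holds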
T cruzi growth-2 – blocks T. cruzi growth in NIH3T3 host cells; shares compounds with T cruzi growth-1; T. cruzi beta-gal in NIH3T3, GalScreen luminescence, 90 h; inhibition, % at 8.35 µM; actives 72% (n = 5,600);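 active = mean replicate inhibition above about 95% and at least 55% of replicates individually reaching it, limit read from the data; inconclusive = only one of the two criteria is met; inactive = neither criterion is met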
T cruzi growth-3 – Trypanosoma cruzi proliferation inhibition. shares compounds with T cruzi growth-1. T. cruzi beta-gal in NIH3T3, GalScreen luminescence, 90 h. inhibition, % at 2.09 µM. actives 21% (n = 5,600). AID 651740;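 active = mean inhibition above about 95%, with at least 55% of replicates also reaching it, limit read from the data; inconclusive = meets just one of the two conditions; inactive = meets neither condition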;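 also: plate controls were neutral control median for no effect and positive control median for full effect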
3T3 cytotox – NIH/3T3 (mouse) viability loss; shares compounds with T cruzi growth-1; NIH/3T3 viability, CellTiter-Glo ATP luminescence, 90 h; cytotoxicity (signal decrease), % at 8.35 µM; actives 14% (n = 5,600);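 active = mean signal decrease across replicates above about 35% based on untreated-well scatter, with enough replicates individually passing, limit read from the data; inconclusive = no rule stated though some were filed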;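 also: 0% = median of neutral control wells and 100% = median of positive control wells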
3T3 cytotox 2 – kills mouse NIH/3T3 fibroblasts | shares compounds with T cruzi growth-1 | NIH/3T3 viability, CellTiter-Glo ATP luminescence, 90 h | inhibition, % at 24.9 µM | actives 56% (n = 5,600) | AID 651744;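 active = mean loss of cell viability signal at or above a set limit, and enough replicates individually reaching it; inconclusive = meets only the mean limit or only the replicate share; inactive = meets neither condition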;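 also: 0% = median of neutral control wells and 100% = median of positive control wells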
* marks the source's active call; other numbers are inactive results; ? = inconclusive; . = no result shown. In the library only some 6.7% were active in any assay of this set; here they are far more common.

SMILES	C diff growth	Pf Dd2 inh	T cruzi growth-1	T cruzi growth-2	T cruzi growth-3	3T3 cytotox	3T3 cytotox 2
CN(C)C(=O)c1cccc(-c2ccc3c(c2)[C@@H]2[C@@H](CCN2C(=O)C2CCOCC2)[C@H](CO)N3)c1	2	3	?	99*	26	-14	-9
C[C@@H]1CN([C@@H](C)CO)C(=O)c2cccc(NC(=O)c3nc4ccccc4s3)c2O[C@@H]1CN(C)Cc1ccc(Oc2ccccc2)cc1	7	-76	70	.	.	.	.
COc1ccc(NC(=O)Nc2ccc3c(c2)C(=O)N([C@H](C)CO)C[C@H](C)[C@@H](CN(C)Cc2ccc4c(c2)OCO4)OCCCC[C@H](C)O3)cc1	17	-62	?	105*	57	23	30
CN(C)CC#Cc1ccc([C@@H]2[C@H]3CN(C(=O)Nc4cc(F)ccc4F)CCCCN3[C@H]2CO)cc1	6	7	117*	43	-30	?	103*
Cc1ccccc1-c1ccc([C@H]2[C@@H](CO)N3CCCCN(C(=O)NC4CCCC4)C[C@@H]23)cc1	-7	26	106*	108*	93	17	81*
CCCC#Cc1ccc2c(c1)O[C@H](CN(C)C(=O)NCCC)[C@H](C)CN([C@H](C)CO)S2(=O)=O	6	-23	-42	.	.	.	.
C[C@H](CO)N1C[C@H](C)[C@H](CN(C)S(=O)(=O)c2cccs2)Oc2c(NC(=O)c3nc4ccccc4s3)cccc2C1=O	2	-30	90	.	.	.	.
O=C(c1cccnc1)N1CC(=O)N2[C@@H](CO)[C@H](c3ccc(-c4cccnc4)cc3)[C@@H]2C1	-4	37	.	.	.	.	.
CC(C)CC#Cc1ccc2c(c1)O[C@H](CN(C)C(=O)c1ccccc1)[C@H](C)CN([C@H](C)CO)S2(=O)=O	17	-60	.	.	.	.	.
C[C@@H]1CCCCO[C@@H](CN(C)C(=O)Nc2cccc3ccccc23)[C@@H](C)CN([C@H](C)CO)C(=O)c2cc(NS(=O)(=O)c3ccccc3)ccc2O1	.	-40	.	.	.	.	.
COc1ccc(NC(=O)N(C)C[C@H]2OCCCC[C@@H](C)Oc3ccc(NC(=O)C4CCCCC4)cc3C(=O)N([C@@H](C)CO)C[C@H]2C)cc1	-2	-80	97*	98*	40	-30	-21
C[C@H]1CN([C@@H](C)CO)C(=O)c2cccc(NC(=O)c3cnccn3)c2O[C@H]1CN(C)C(=O)NC1CCCCC1	3	6	40	.	.	.	.
O=C(C1CCC1)N1CC[C@@H]2[C@H](CO)Nc3ccc(-c4cccc(F)c4)cc3[C@@H]21	29	18	?	106*	91	1	70*
C[C@H]1CN([C@@H](C)CO)C(=O)c2cc(C#CC3CC3)cnc2O[C@@H]1CN(C)C(=O)c1ccccc1	2	-19	-8	.	.	.	.
C[C@H](CO)N1C[C@H](C)[C@H](CN(C)Cc2ccc(Oc3ccccc3)cc2)Oc2ccc(NS(=O)(=O)c3cccs3)cc2C1=O	.	-19	7	.	.	.	.
C[C@H]1CCCCO[C@@H](CN(C)C(=O)Nc2ccc3c(c2)OCO3)[C@@H](C)CN([C@@H](C)CO)C(=O)c2cc(NC(=O)Nc3ccc(F)cc3)ccc2O1	5	-56	103*	106*	75	-1	-9
COc1cccc(NC(=O)N(C)C[C@H]2Oc3cc(-c4ccccc4OC)ccc3S(=O)(=O)N([C@H](C)CO)C[C@H]2C)c1	-2	-34	.	.	.	.	.
C[C@H](CO)N1C[C@H](C)[C@H](CN(C)Cc2ccccn2)Oc2cc(C#C[C@@H](C)O)ccc2S1(=O)=O	8	20	-10	.	.	.	.
COc1ccc(S(=O)(=O)N(C)C[C@H]2OCCCC[C@H](C)Oc3ccc(NC(=O)C4CCCCC4)cc3C(=O)N([C@@H](C)CO)C[C@@H]2C)cc1	7	?	106*	105*	79	0	-26
CN1C(=O)c2cc(NC(=O)Cc3ccccc3)ccc2OC[C@H]2O[C@@H](CC(=O)O)CC[C@H]21	6	6	-1	.	.	.	.
C[C@@H]1CN([C@@H](C)CO)C(=O)c2cc(N(C)C)ccc2O[C@@H]1CN(C)Cc1ccc(Cl)c(Cl)c1	12	-13	75	.	.	.	.
CC(C)NC[C@@H]1[C@@H](c2ccc(C3=CCCCC3)cc2)[C@H](CO)N1C(=O)NC(C)C	21	-49	?	101*	79	-2	105*
C[C@@H]1CN([C@H](C)CO)S(=O)(=O)c2ccc(C#Cc3cccc(F)c3)cc2O[C@@H]1CN(C)CC1CC1	5	-40	.	.	.	.	.

Source: PubChem
